Test results taken from PubChem BioAssay (Tox21).
Where “and” joins values, the source holds several entries; their conditions need not be identical. Identical values can stand only once. Results filed as inconclusive are left out. A call without a number means that no potency is given here. The source holds several records for some structures; these can differ, active in one and inactive in another. Calls of active or inactive are those of the source. Unless noted, the call rests on the fitted dose curve; in most records, active means well fitted curve in the direction sought with a large enough effect in the repeat runs; inconclusive means weak or mixed curves; inactive means no such curve, though single readings can be large; an effect the other way counts as inactive or inconclusive.

How the values were obtained:
[1] = qHTS assay to identify small molecule antagonists of the retinoid acid receptor (RAR) signaling pathway - cell viability counter screen (AID 1159551); further: nearly all actives have a fitted effect of over 35% in size; further: potency means the concentration at half of the fitted maximal effect
Outline: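 C3RL4 RARE-luciferase cells, 1,000/well, incubated overnight, then dosed with compound plus 1 uM retinol (final). After 6 hr at 37 C, viability read by CellTiter-Glo ATP luminescence following 30 min at room temperature.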

[2] = qHTS assay to identify small molecule antagonists of the retinoic acid receptor (RAR) signaling pathway (AID 1159552; further: nearly all actives have a fitted effect of over 50% in size; further: potency means the concentration at half of the fitted maximal effect)
Outline: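 Using a RARE-driven luciferase construct in C3RL4 cells, retinol at 1 uM final provided the agonist stimulus while compounds were co-applied. After 6 hours at 37 C, luminescence was recorded to flag inhibitors of retinol signaling.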

[3] = biological target: Luciferin 4-monooxygenase (Photinus pyralis) (UniProt P08659); assay: qHTS assay to identify small molecule inhibitors of firefly luciferase (AID 1224835); further: nearly all actives have a fitted effect of over 25% in size; further: potency means the concentration at half of the fitted maximal effect
Sequence of Luciferin 4-monooxygenase (Photinus pyralis) (P08659 whole entry, looked up): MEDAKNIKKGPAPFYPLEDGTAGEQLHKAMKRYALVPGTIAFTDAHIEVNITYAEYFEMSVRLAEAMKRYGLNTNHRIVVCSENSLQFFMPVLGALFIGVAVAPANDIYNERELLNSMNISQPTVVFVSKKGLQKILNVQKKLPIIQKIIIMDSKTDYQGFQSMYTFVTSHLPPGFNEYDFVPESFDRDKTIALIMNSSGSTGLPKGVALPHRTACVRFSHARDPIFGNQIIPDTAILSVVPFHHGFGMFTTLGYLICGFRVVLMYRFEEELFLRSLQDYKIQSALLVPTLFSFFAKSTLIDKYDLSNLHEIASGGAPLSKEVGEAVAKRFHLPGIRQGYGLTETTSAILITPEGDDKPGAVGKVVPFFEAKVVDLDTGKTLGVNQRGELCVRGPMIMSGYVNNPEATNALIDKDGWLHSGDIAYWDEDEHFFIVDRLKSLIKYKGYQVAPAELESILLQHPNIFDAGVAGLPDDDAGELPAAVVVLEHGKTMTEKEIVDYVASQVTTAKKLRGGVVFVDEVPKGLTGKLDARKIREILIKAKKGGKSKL
Outline: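 Biochemical qHTS: compounds run as interplate titrations against purified firefly enzyme, with D-luciferin and ATP each at its KM concentration. Light output recorded by CCD imaging.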

[4] = qHTS assay to identify small molecule antagonists of the constitutive androstane receptor (CAR) signaling pathway - cell viability counter screen (AID 1224837); further: nearly all actives have a fitted effect of over 45% in size; further: potency means the concentration at half of the fitted maximal effect
Outline: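 HepG2 cells stably carrying hCAR and CYP2B6-2.2kb reporter, stimulated with 50 nM CITCO and compounds at 15 concentrations for 23 h at 37 C. Viability measured by CellTiter-Fluor fluorescence.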

[5] = qHTS assay to identify small molecule antagonists of the estrogen related receptor signaling pathway with the pleiotropic PPARgamma coactivator (PGC) from Tox21 10K library - cell viability counter screen (AID 1224840; active means well fitted cell-killing curve with a large enough effect in the repeat runs, not every such curve was filed as active; further: nearly all actives have a fitted effect of over 40% in size; further: potency means the concentration at half of the fitted maximal effect)
Outline: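 PGC/ERR cells (2,000/well) plated 6 h, then compound-treated for 17.5 h at 37 C. Viability measured by CellTiter-Fluor fluorescence after 30 min at 37 C, multiplexed with the pathway assay.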

[6] = qHTS assay to identify small molecule antagonists of the estrogen related receptor signaling pathway with the pleiotropic PPARgamma coactivator (PGC) from Tox21 10K library (AID 1224841; call rule not given here; further: actives are mostly falling curves and most rising ones were filed inactive; nearly all actives have a fitted effect of over 50% in size; further: potency means the concentration at half of the fitted maximal effect)
Outline: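 PGC/ERR cell line, 2,000 cells/well, pre-incubated 6 hours at 37 C, then exposed to compounds for 18 hours at 37 C; luciferase read with One-Glo luminescence after 30 min at room temperature.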

[7] = qHTS assay to identify small molecule agonists of the estrogen related receptor signaling pathway with the pleiotropic PPARgamma coactivator (PGC) from Tox21 10K library (AID 1224842); further: nearly all actives have a fitted effect of over 15% in size
Outline: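 PGC/ERR reporter cell line, 2,000 cells per well, incubated 6 h at 37 C before 23 nL compound in DMSO was added. After 18 h at 37 C, One-Glo luminescence read following 30 min at room temperature.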

[8] = qHTS assay to identify small molecule agonists of the hypoxia (HIF-1) signaling pathway - cell viability counter screen (AID 1224844; calls by dose curve; further: nearly all actives have a fitted effect of over 50% in size; further: potency means the concentration at half of the fitted maximal effect)
Outline: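 HRE-bla ME-180 cells, 2,000/well in 0.5% dialyzed FBS medium, treated 17 h at 37C with compounds. Viability read in the same wells as the bla reporter, by CellTiter-Glo luminescence after 30 min at room temperature.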

[9] = qHTS assay to identify small molecule agonists of the retinoic acid receptor (RAR) signaling pathway (AID 1159553)
Outline: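 C3RL4 RARE-luciferase cells were seeded at 1,000/well and grown overnight at 37 C, then exposed to compounds for 6 hr at 37 C, 5% CO2. Luciferase reagent was added and luminescence was read after 30 min at room temperature.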

[10] = biological target: Nuclear receptor subfamily 1 group I member 3 (Homo sapiens) (UniProt Q14994); assay: qHTS assay to identify small molecule antagonists of the constitutive androstane receptor (CAR) signaling pathway (AID 1224838); further: nearly all actives have a fitted effect of over 40% in size; further: potency means the concentration at half of the fitted maximal effect
Sequence of Nuclear receptor subfamily 1 group I member 3 (Homo sapiens) (Q14994 whole entry, looked up): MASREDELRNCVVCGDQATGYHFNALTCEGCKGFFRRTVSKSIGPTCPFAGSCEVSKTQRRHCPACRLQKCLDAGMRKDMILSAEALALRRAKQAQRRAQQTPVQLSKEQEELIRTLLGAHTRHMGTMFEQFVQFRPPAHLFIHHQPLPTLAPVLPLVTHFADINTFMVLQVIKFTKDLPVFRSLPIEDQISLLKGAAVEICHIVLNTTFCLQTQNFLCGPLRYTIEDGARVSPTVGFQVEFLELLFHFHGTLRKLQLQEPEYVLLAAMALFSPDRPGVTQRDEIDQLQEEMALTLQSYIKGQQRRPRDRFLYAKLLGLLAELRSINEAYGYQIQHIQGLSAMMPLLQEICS
Outline: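 HepG2 cells stably carrying hCAR and a CYP2B6-2.2kb luciferase reporter, seeded 4 hrs before compound (15 concentrations). Stimulated with 50 nM CITCO for 24 hr at 37 C. ONE-Glo luminescence read after 30 min at room temperature.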

[11] = biological target: Nuclear receptor subfamily 1 group I member 3 (Homo sapiens) (UniProt Q14994); assay: qHTS assay to identify small molecule agonists of the constitutive androstane receptor (CAR) signaling pathway (AID 1224839); further: nearly all actives have a fitted effect of over 15% in size; further: potency means the concentration at half of the fitted maximal effect
Outline: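 Using human hepatoma HepG2 cells engineered with hCAR and a CYP2B6-2.2kb reporter, 15-concentration compound series were incubated 24 h alongside PK11195 at 0.75 uM final, with luminescence quantified afterwards.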

[12] = biological target: Thyrotropin receptor (Homo sapiens) (UniProt P16473); assay: qHTS assay to identify small molecule agonists of the thyroid stimulating hormone receptor (TSHR) signaling pathway (AID 1224843; calls by dose curve; further: nearly all actives have a fitted effect of over 45% in size; further: potency means the concentration at half of the fitted maximal effect)
Sequence of Thyrotropin receptor (Homo sapiens) (P16473 whole entry, looked up): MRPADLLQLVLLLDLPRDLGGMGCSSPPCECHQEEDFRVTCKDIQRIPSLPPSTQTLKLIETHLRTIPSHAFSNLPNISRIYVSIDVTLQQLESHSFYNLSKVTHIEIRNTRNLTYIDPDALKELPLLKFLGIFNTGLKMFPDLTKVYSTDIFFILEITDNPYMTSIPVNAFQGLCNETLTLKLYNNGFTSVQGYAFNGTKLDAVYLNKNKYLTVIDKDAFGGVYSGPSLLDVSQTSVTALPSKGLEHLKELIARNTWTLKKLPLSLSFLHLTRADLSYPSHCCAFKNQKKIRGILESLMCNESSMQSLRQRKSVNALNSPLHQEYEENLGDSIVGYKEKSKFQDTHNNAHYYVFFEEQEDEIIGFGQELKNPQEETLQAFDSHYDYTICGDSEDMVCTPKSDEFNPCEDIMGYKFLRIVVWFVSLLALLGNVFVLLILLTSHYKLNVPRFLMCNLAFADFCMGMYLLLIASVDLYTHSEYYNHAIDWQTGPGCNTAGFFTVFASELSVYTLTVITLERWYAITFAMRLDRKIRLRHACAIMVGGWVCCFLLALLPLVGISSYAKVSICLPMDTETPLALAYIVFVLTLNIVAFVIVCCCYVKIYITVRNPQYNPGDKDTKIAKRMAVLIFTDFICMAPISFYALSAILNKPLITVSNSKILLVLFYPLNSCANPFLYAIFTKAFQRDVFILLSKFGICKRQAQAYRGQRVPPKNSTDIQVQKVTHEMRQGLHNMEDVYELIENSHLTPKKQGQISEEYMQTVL
Outline: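 TSHR-HEK293 cells in agonist mode, 30 min room-temperature step, then cAMP measured by competitive HTRF (cAMP-d2 with anti-cAMP cryptate) after 1 h at room temperature. Tested at 15 concentrations in triplicate.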

[13] = qHTS assay to identify small molecule antagonists of the estrogen related receptor (ERR) signaling pathway from Tox21 library - cell viability counter screen (AID 1224834); further: nearly all actives have a fitted effect of over 30% in size; further: potency means the concentration at half of the fitted maximal effect
Outline: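 ERR reporter cells, 2,000 per well, rested 6 h, then exposed to compound in DMSO for 17.5 hours at 37 C. Viability read as fluorescence after 30 min with CellTiter-Fluor.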

[14] = qHTS assay to identify small molecule agonists of the constitutive androstane receptor (CAR) signaling pathway - cell viability counter screen (AID 1224836); further: nearly all actives have a fitted effect of over 45% in size; further: potency means the concentration at half of the fitted maximal effect
Outline: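 Multiplexed viability check: HepG2-CYP2B6-hCAR cells, 15-point compound dosing, 0.75 uM PK11195 final, 23 h at 37 C, CellTiter-Fluor fluorescence.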

[15] = qHTS assay to identify small molecule antagonists of the estrogen related receptor (ERR) signaling pathway - cell viability counter screen (AID 1224818); further: series mostly up to about 46 µM
Outline: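 ERR cells, 2,000 per well, compound added after 6 h and incubated 17.5 h at 37 C. Viability read by CellTiter-Fluor fluorescence after a further 30 min at 37 C.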

[16] = qHTS assay to identify small molecule antagonists of the estrogen related receptor signaling pathway with the pleiotropic PPARgamma coactivator (PGC) cell viability counter screen (AID 1224822; further: series mostly up to about 46 µM)
Outline: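 PGC/ERR cells rested 6 h, then compound-treated 17.5 h at 37 C. CellTiter-Fluor added for 30 min at 37 C, viability measured by fluorescence intensity.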

| Compound | Potency [1] | Potency [2] | Potency [3] | Potency [4] | Potency [5] | Potency [6] | Potency [7] | Potency [8] | Potency [9] | Potency [10] | Potency [11] | Potency [12] | Potency [13] | Potency [14] | outcome [15] | outcome [16] |
| --- | --- | --- | --- | --- | --- | --- | --- | --- | --- | --- | --- | --- | --- | --- | --- | --- |
| CCOC(=O)c1cn2nc(OP(=S)(OCC)OCC)cc2nc1C | inactive | inactive | inactive | inactive | inactive | 43.3 µM (active) | inactive | inactive | – | – | – | – | – | – | – | – |
| Cc1ncc(C[n+]2csc(CCO)c2C)c(N)n1 | inactive | inactive | – | inactive | inactive | – | – | inactive | inactive | inactive | inactive | inactive | – | – | – | – |
| COC1=CC(=O)O[C@@H](/C=C/c2ccc3c(c2)OCO3)C1 | inactive | 8.27 µM (active) | 60.6 µM (active) | inactive | inactive | 18.5 µM (active) | inactive | inactive | inactive | – | – | inactive | – | – | – | – |
| CC(C)(C)NCC(O)c1cc(Cl)c(N)c(C(F)(F)F)c1 (configuration not stated) | inactive | inactive | inactive | – | inactive | inactive | inactive | inactive | inactive | – | inactive | 2.1 nM (active) | – | – | – | – |
| COC1CC(=C(c2cccs2)c2cccs2)C[N+](C)(C)C1 (configuration not stated) | inactive | – | inactive | inactive | inactive | – | – | inactive | inactive | inactive | inactive | inactive | inactive | inactive | – | – |
| COc1ccc(C(O)(c2cncnc2)C2CC2)cc1 (configuration not stated) | inactive | – | inactive | inactive | inactive | inactive | inactive | inactive | inactive | inactive | inactive | inactive | inactive | inactive | – | – |
| Clc1ccccc1 | inactive | – | inactive | inactive | inactive | inactive | inactive | inactive | inactive | inactive | inactive | inactive | inactive | inactive | – | – |
| CCC[N+](CCC)(CCC)CCC | inactive | – | inactive | inactive | inactive | – | inactive | inactive | inactive | inactive | inactive | – | inactive | inactive | – | – |
| O=S(=O)(Cl)Cl | inactive | – | inactive | inactive | inactive | – | – | inactive | inactive | inactive | inactive | inactive | inactive | inactive | – | – |
| CCCN(CCC)C(=O)Cc1c(-c2ccc(Cl)cc2)nc2ccc(Cl)cn12 | inactive | inactive | – | inactive | inactive | – | – | inactive | inactive | inactive | – | inactive | – | inactive | – | – |
| O=C1c2ccccc2C(=O)N1SC(Cl)(Cl)Cl | 53.7 µM (active) and 30.6 µM (active) | 17 µM (active) and 15.4 µM (active) | 15.7 µM (active) and 20 µM (active) | 24 µM (active) and 19.3 µM (active) | 26.9 µM (active) and 24.3 µM (active) | 53.7 µM (active) and 61.1 µM (active) | inactive | 3.83 µM (active) and 7.76 µM (active) | – | 19.1 µM (active) and 15.4 µM (active) | inactive | 19.1 µM (active) and 12.2 µM (active) | 24 µM (active) and 27.3 µM (active) | 26.9 µM (active) and 43.3 µM (active) | – | – |
| C=CCSSCC=C | inactive | inactive | inactive | inactive | inactive | – | – | inactive | inactive | inactive | inactive | – | – | – | – | – |
| CC(=O)NNc1ccccc1 | inactive | inactive | – | inactive | – | inactive | inactive | inactive | inactive | inactive | inactive | inactive | – | – | – | – |
| CCCN(CCOc1c(Cl)cc(Cl)cc1Cl)C(=O)n1ccnc1 | inactive | inactive | inactive | – | – | 55.6 µM (active) and 27.3 µM (active) | inactive | inactive | inactive | inactive | 54.5 µM (active) | – | – | inactive | – | – |
| CCOP(=S)(OCC)SCSc1cc(Cl)ccc1Cl | inactive | – | inactive | inactive | inactive | – | – | inactive | inactive | inactive | inactive | inactive | inactive | inactive | – | – |
| O=C(Cc1ccccc1)OCCc1ccccc1 | inactive | inactive | 35.6 µM (active) | inactive | inactive | inactive | inactive | inactive | – | – | – | – | inactive | inactive | – | – |
| CCCCCCCCP(=O)(O)O | inactive | – | inactive | inactive | inactive | – | – | – | inactive | – | – | inactive | inactive | inactive | – | – |
| CCOc1cccc(C2(N3CCN(c4ccccc4)CC3)CCC(C)CC2)c1 (configuration not stated) | inactive | – | inactive | inactive | inactive | – | – | inactive | inactive | inactive | inactive | inactive | inactive | – | – | – |
| OC[P+](CO)(CO)CO | inactive | – | inactive | inactive | inactive | – | – | 44.2 µM (active) and inactive | inactive | inactive | – | inactive | inactive | inactive | – | – |
| O=C1NC(=O)C(=O)C(=O)N1 | inactive | – | inactive | inactive | inactive | – | – | inactive | inactive | – | – | inactive | inactive | inactive | – | – |
| COc1ccccc1N1CCNCC1 | inactive | – | inactive | inactive | inactive | – | – | inactive | – | – | – | inactive | inactive | – | inactive | inactive |
| CCCBr | inactive | – | inactive | inactive | inactive | – | – | inactive | inactive | – | – | inactive | inactive | inactive | – | – |
| O=C(NC(=O)c1cc(F)c(F)cc1Cl)Nc1cc(F)ccc1N1CCC(C(=O)O)CC1 | inactive | – | inactive | inactive | inactive | – | – | inactive | inactive | – | – | inactive | inactive | inactive | – | – |
